Experimental data as given in PubChem BioAssay AID624255 (Broad Institute, 2012).
Values joined by “and” are separate entries in the source; they are usually repeats but may differ in a detail not shown here. Identical values can stand only once. Hit rate of the full screen: of about 77,000 compounds, about 4,600 (6%) were called active. About 1% were inconclusive and are not listed.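 The calls were made as follows: active = mean inhibition above about 93%, with at least 55% of replicates each passing it (limit read from the data, passing the limit was not always enough); inconclusive = only one of those two conditions holds; inactive = neither condition holds.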 Shown is part of a subset that was picked to be rich in actives.

Assay: T. cruzi intracellular proliferation inhibitors, primary screen, cell-based, beta-gal Tulahuen parasites, NIH3T3 host, luminescence (AID 624255)
Details: T. cruzi beta-gal in NIH3T3, GalScreen luminescence, 90 h; at 8.34 µM; hits give high values

inhibition, active:
COc1ccc(C#Cc2cnc3c(c2)C(=O)N([C@@H](C)CO)C[C@H](C)[C@@H](CN(C)C(C)=O)O3)cc1 110%, C[C@H]1CN([C@@H](C)CO)S(=O)(=O)c2ccc(C#CC3CCCC3)cc2O[C@@H]1CN(C)C(=O)c1cccc(F)c1 115%, OC[C@H]1[C@H](c2ccc(-c3cccc(F)c3)cc2)[C@@H]2CN(Cc3cncnc3)CCCCN12 107%, O=C(c1cnccn1)N1CC[C@@H]2[C@H](CO)Nc3ccc(-c4cccc(F)c4)cc3[C@@H]21 109%, C[C@@H]1CN([C@H](C)CO)C(=O)c2cc(NS(=O)(=O)c3ccc(Cl)cc3)ccc2O[C@@H](C)CCCCO[C@H]1CN(C)Cc1ccccc1 112%, COc1ccc(S(=O)(=O)N(C)C[C@H]2Oc3c(NC(=O)Nc4cccc5ccccc45)cccc3C(=O)N([C@@H](C)CO)C[C@H]2C)cc1 128%, COc1ccccc1-c1ccc2c(c1)O[C@@H](CN(C)C)[C@H](C)CN([C@H](C)CO)S2(=O)=O 102%, C[C@H]1CN([C@@H](C)CO)C(=O)c2cc(NC(=O)Nc3ccc4c(c3)OCO4)ccc2O[C@@H]1CN(C)Cc1ccc(Oc2ccccc2)cc1 119%, O=S(=O)(c1ccccc1)N1CC[C@@H]2[C@@H](CO)Nc3ccc(C#Cc4cccc(F)c4)cc3[C@@H]21 105%, CCCNC(=O)N(C)C[C@@H]1Oc2ncc(C#Cc3ccccc3F)cc2C(=O)N([C@@H](C)CO)C[C@H]1C 116%, O=C(c1ccncc1)N1CCCCN2[C@H](CO)[C@H](c3ccc(-c4ccccc4)cc3)[C@H]2C1 103%

inhibition, inactive:
COc1ccccc1S(=O)(=O)N[C@@H]1CC[C@H](CC(=O)N2CCN(C)CC2)O[C@@H]1CO -19.7%, CCNC(=O)C[C@@H]1CC[C@H]2[C@@H](COc3ccc(NC(=O)NC(C)C)cc3C(=O)N2C)O1 39.8%, CN1C(=O)c2cc(NC(=O)C3CC3)ccc2OC[C@@H]2O[C@@H](CC(=O)NCC3CCCCC3)CC[C@@H]21 -7.09%, COc1ccc(CN(C)C[C@H]2OCCCC[C@@H](C)Oc3ccc(NS(C)(=O)=O)cc3C(=O)N([C@@H](C)CO)C[C@H]2C)cc1 89.5%, C[C@@H]1CN([C@H](C)CO)S(=O)(=O)c2ccc(C3=CCCC3)cc2O[C@@H]1CN(C)C(=O)C1CCC1 52.9%, COc1ccc(S(=O)(=O)N(C)C[C@H]2OCCCC[C@H](C)Oc3ccc(NS(=O)(=O)c4c(C)noc4C)cc3C(=O)N([C@@H](C)CO)C[C@@H]2C)cc1 23.4%, C[C@@H](NC(=O)[C@H]1[C@H](CO)[C@H]2Cn3c(cccc3=O)[C@@H]1N2Cc1cccnc1)c1ccccc1 50%, CC(C)(C)[S@](=O)N1Cc2cc(C(=O)N3CCCCC3)nc(-c3cccc(-c4ccccc4F)c3)c2[C@@H]1CCO 23.3%, CCCNC(=O)[C@@H]1[C@@H](CO)[C@@H]2Cn3c(cccc3=O)[C@H]1N2C(=O)C1CC1 38.4%, CC(C)CC#Cc1ccc2c(c1)O[C@@H](CN(C)C(=O)c1ccccn1)[C@@H](C)CN([C@H](C)CO)S2(=O)=O 74.4%, CCCN1[C@H](C(=O)NC2Cc3ccccc3C2)[C@@H](CO)[C@@H]2Cn3c(cccc3=O)[C@@H]21 -19.6%, CN1CCCCN2[C@H](CO)[C@H](c3ccc(-c4ccc(F)cc4)cc3)[C@@H]2C1 14.5%, CCCNC(=O)N(C)C[C@H]1Oc2ncc(C#Cc3ccncc3)cc2C(=O)N([C@@H](C)CO)C[C@@H]1C 12.1%, N#Cc1cccc(-c2ccc3c(c2)[C@H]2[C@H](CCN2S(=O)(=O)c2ccc(F)cc2)[C@@H](CO)N3)c1 19.2%, C[C@H]1CN([C@@H](C)CO)C(=O)c2cc(NS(=O)(=O)c3cn(C)cn3)ccc2O[C@H]1CN(C)CC1CCCCC1 3.71%, C[C@@H]1CN([C@@H](C)CO)C(=O)c2cc(-c3cncnc3)cnc2O[C@H]1CN(C)C(=O)c1cccc(F)c1 0.0585%, COc1ccccc1C#Cc1cnc2c(c1)C(=O)N([C@@H](C)CO)C[C@H](C)[C@@H](CN(C)C(=O)CC1CC1)O2 92.8%, CS(=O)(=O)N1CCCCN2[C@@H](CO)[C@@H](c3ccc(Br)cc3)[C@@H]2C1 -42.1%, O=C(C[C@H]1CC[C@H]2[C@@H](COC[C@H](O)CN2C(=O)c2ccccc2F)O1)NCc1ccccc1 -22.2%, O=C(C[C@@H]1CC[C@@H](NC(=O)Nc2ccc(F)cc2)[C@H](CO)O1)NCCN1CCCC1 30.1%, O=C(c1cccnc1)N1C[C@H]2[C@@H](c3ccccc31)[C@@H](CO)N2C(=O)Nc1ccccc1F -1.74%, COc1ccc(NC(=O)Nc2ccc3c(c2)C(=O)N([C@H](C)CO)C[C@H](C)[C@H](CN(C)Cc2ccncc2)OCCCC[C@H](C)O3)cc1 97.9%, O=C(C[C@@H]1C[C@H]2c3cc(NC(=O)Nc4ccccc4)ccc3O[C@H]2[C@@H](CO)O1)NCc1cccnc1 -4.79%, COCC(=O)N1C[C@H]2[C@@H](c3ccccc31)[C@@H](CO)N2Cc1ccccc1 -14.2%, COc1ccc(C#Cc2cnc3c(c2)C(=O)N([C@H](C)CO)C[C@H](C)[C@H](CN(C)S(=O)(=O)c2ccc(F)cc2)O3)cc1OC 104%, C[C@H]1CN([C@@H](C)CO)C(=O)c2cccc(NC(=O)Nc3ccccc3)c2O[C@H]1CN(C)S(=O)(=O)c1ccc(F)cc1 -95%, C[C@@H]1CN([C@H](C)CO)C(=O)c2cc(NC(=O)Nc3cccc4ccccc34)ccc2O[C@@H](C)CCCCO[C@H]1CN(C)S(=O)(=O)c1cccs1 23.5%, C[C@@H]1CN([C@H](C)CO)S(=O)(=O)c2ccc(C#CCN(C)C)cc2O[C@@H]1CN(C)C(=O)CN(C)C -40.2%, CCCNC(=O)N1[C@H](C#N)[C@@H](c2ccc(C3=CCCC3)cc2)[C@H]1CO -28.9%, O=C(C[C@H]1C[C@H]2c3cc(NC(=O)c4ccc5c(c4)OCO5)ccc3O[C@H]2[C@@H](CO)O1)NCc1cccc(F)c1 38.1%, CCC(=O)N(C)C[C@H]1Oc2cc(-c3ccccc3F)ccc2S(=O)(=O)N([C@H](C)CO)C[C@@H]1C 81.3%, CN(C)C(=O)C[C@@H]1C[C@@H]2c3cc(NC(=O)c4ccc5c(c4)OCO5)ccc3O[C@@H]2[C@H](CO)O1 -59.5%, CC(C)C#Cc1ccc2c(c1)O[C@@H](CN(C)CC1CCOCC1)[C@H](C)CN([C@H](C)CO)S2(=O)=O 91.2%, C[C@@H](NC(=O)C[C@@H]1CC[C@@H](NC(=O)C2CCOCC2)[C@@H](CO)O1)c1ccccc1 9.21%, Cc1noc(C)c1NC(=O)Nc1ccc2c(c1)C(=O)N([C@H](C)CO)C[C@@H](C)[C@H](CN(C)S(=O)(=O)c1ccc(Cl)cc1)OCCCC[C@H](C)O2 53.3%, COC(=O)C[C@@H]1C[C@H]2c3cc(NC(=O)Nc4ccc(F)cc4)ccc3O[C@H]2[C@@H](CO)O1 -1.42%, COc1cccc(S(=O)(=O)Nc2ccc3c(c2)[C@H]2C[C@H](CC(=O)N4CCCCC4)O[C@@H](CO)[C@H]2O3)c1 32.8%, CC(C)NC(=O)N1C[C@H]2[C@@H](c3ccccc31)[C@H](CO)N2C(=O)c1ccccc1F -21.6%, Cc1ccc(S(=O)(=O)Nc2ccc3c(c2)C(=O)N([C@H](C)CO)C[C@@H](C)[C@H](CN(C)S(=O)(=O)c2ccc(C)cc2)OCCCC[C@@H](C)O3)cc1 89.1%, C[C@H](CO)N1C[C@H](C)[C@H](CN(C)Cc2ccccc2)Oc2ncc(-c3ccccc3)cc2C1=O 23.4% and 14.8%, O=C(Cc1ccccn1)N[C@H]1CC[C@@H](CC(=O)N2CCCCC2)O[C@@H]1CO -26%, OC[C@H]1[C@H](c2ccc(-c3ccccc3F)cc2)[C@H]2CN(Cc3cncnc3)CCCCN21 69.5%, C/C=C/c1ccc([C@@H]2[C@@H](CO)N(C(C)=O)[C@H]2CN(C)C(=O)CN(C)C)cc1 -6.45%, COc1ccccc1C#Cc1ccc([C@@H]2[C@H](CO)N3CCCCN(CCC(F)(F)F)C[C@@H]23)cc1 42.4%, C[C@@H]1CCCCO[C@H](CN(C)C)[C@H](C)CN([C@@H](C)CO)C(=O)c2cc(NC(=O)Cc3ccccc3)ccc2O1 -33.2%, N#C[C@@H]1[C@@H](c2ccc(-c3ccccc3)cc2)[C@@H](CO)N1C(=O)Cc1ccccc1 31%
